Screening data as filed in PubChem BioAssay.
LmPK inh – blocks Leishmania mexicana pyruvate kinase activity; Potency, µM (highest dose often 57.5 µM), for the others: at the highest dose activity change, negative = inhibition, actives largely listed as inhibitors; AID 1721; Q27686; 290,000 tested, 0.37% active; purified LmPK, Kinase-Glo ATP luminescence, 1 h
Target sequence (Q27686 whole entry, looked up): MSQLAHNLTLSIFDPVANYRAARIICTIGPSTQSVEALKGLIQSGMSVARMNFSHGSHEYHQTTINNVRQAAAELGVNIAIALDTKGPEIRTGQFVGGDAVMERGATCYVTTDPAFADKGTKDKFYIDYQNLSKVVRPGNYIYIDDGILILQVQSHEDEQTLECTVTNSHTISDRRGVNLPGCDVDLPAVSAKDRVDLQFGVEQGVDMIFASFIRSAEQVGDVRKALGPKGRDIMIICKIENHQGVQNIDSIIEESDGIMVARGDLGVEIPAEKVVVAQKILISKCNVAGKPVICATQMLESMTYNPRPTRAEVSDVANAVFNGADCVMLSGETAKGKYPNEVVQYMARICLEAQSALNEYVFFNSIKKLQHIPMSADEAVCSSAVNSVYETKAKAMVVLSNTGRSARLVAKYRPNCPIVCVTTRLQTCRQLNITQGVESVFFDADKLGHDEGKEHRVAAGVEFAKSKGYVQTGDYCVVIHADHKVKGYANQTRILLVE
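Screened at intermediate enzyme activity to detect both inhibitors and activators: LmPK at 0.1 nM, with a 0.5 nM enzyme column as activation reference. PEP 0.5 mM, ADP 0.1 mM; ATP detected by luminescence after 1 h.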
Sm TGR block – inhibitors of Schistosoma mansoni thioredoxin glutathione reductase | Q962Y6 | purified TGR, DTNB reduction, TNB absorbance 405 nm | Potency, µM (titrated, usually from 114 µM), for the others: at the highest dose activity change, negative = inhibition, usual class: inhibitors | 360,000 tested, 3% active | AID 485364; also: nearly all actives have a fitted effect of over 60% in size
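First, TGR (20 nM dispensed) and NADPH were mixed with compound. Second, a 15 min room-temperature incubation followed. Third, further NADPH and then DTNB were added to start the reaction. Finally, TNB absorbance was monitored kinetically.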
Tb PYK inh – blocks Trypanosoma brucei pyruvate kinase; 410,000 tested, 0.12% active; Q57TT1; Potency, µM (series often up to 76.8 µM), for the others: at the top dose activity, negative = inhibition, most hits filed as inhibitors; TbPYK enzyme, Kinase-Glo Plus ATP luminescence, 45 min; also: nearly all actives have a fitted effect of over 50% in size
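Glycolytic pyruvate kinase of T. brucei was incubated with substrate, test compound and 130 uM ADP for 45 minutes at room temperature. Luminescent Kinase-Glo Plus signal was measured after 10 minutes.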
RE007 growth inh – less growth of the S. pombe RE007 Vpr strain. S. pombe RE007 Vpr strain, BacTiter-Glo ATP luminescence, 24 h. Potency, µM (top dose mostly 92.2 µM), for inactives: at the highest dose activity change, negative = less growth, hits mostly inhibitors. 360,000 tested, 0.21% active; active = well fitted falling curve with a large enough effect; inconclusive = small, poorly fitted or top-dose-only effect; inactive = no such curve, though single readings can be large or run the other way; also: nearly all actives have a fitted effect of over 50% in size
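Fission yeast strain RE007, carrying one chromosomally integrated HIV-1 vpr copy, was seeded at OD 0.01 in PMG+AL medium with 23 nL pinned compound. After 24 h at 30 °C and 99% humidity, viability was read by BacTiter-Glo luminescence.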
AMA1-RON2 inh – disrupts binding of P. falciparum AMA1 to RON2. AlphaScreen AMA1-biotinylated RON2 peptide binding. 360,000 tested, 0.2% active. AID 720542. Potency, µM (doses to about 58.2 µM), for inactives: top-dose activity change, negative = inhibition, most hits filed as inhibitors;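 also: 0% = vehicle wells and -100% = peptide control; nearly all actives have a fitted effect of over 45% in size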
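AMA1 (3D7) with his tag at 25 nM final met compounds first, then biotinylated RON2 peptide at 25 nM; detection used donor plus acceptor beads, 10 µg/mL apiece, read by AlphaScreen after 30 min at room temperature.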
An asterisk follows results filed as active; ? = inconclusive; . = no result given; [ ] = another dose, or the depositor's remark. Rows were chosen to be rich in hits. Some 3.2% of all compounds tested hit in one or more screens of this group. Unless noted, calls follow the shape of the dose curve; as a rule, active = well fitted curve in the direction sought with a large enough effect; inconclusive = small, poorly fitted or top-dose-only effect, or another doubt; inactive = no such curve, though single readings can be large; an effect the other way counts as inactive or inconclusive. Unless noted, % is scaled to controls: 0 for no effect and ±100 for the full control effect; potency is read from the fitted curve at half-maximal effect.

SMILES	LmPK inh	Sm TGR block	Tb PYK inh	RE007 growth inh	AMA1-RON2 inh
O=c1[nH]c2cc3c(cc2cc1C(c1nnnn1CC1CCCO1)N1CCCCCC1)OCCO3 (centres undefined)	2%	32µM*	-21%	4%	0%
CCOC(=O)C1CCN(c2ccc(-c3cccs3)nn2)CC1	14µM*	4%	?	?	1%
CCc1ccc(Oc2c(C(F)(F)F)oc3c(CN4CCCC(C)C4)c(O)ccc3c2=O)cc1 (centres undefined)	.	5%	-4%	.	.
CC(=C/c1ccccc1)/C=N/N1CCN(Cc2ccc(C)cc2)CC1	-6%	-4%	2%	5%	-27%
COc1ccc(Cc2n[nH]c(=S)n2N)cc1OC	3%	.	?	-10%	69%
OCC[C@H]1C[C@H](O)[C@@H](O)[C@@]2(OCc3ccccc32)O1	.	45µM*	-1%	7%	11%
COc1ccc(S(=O)(=O)CC(=O)c2cc(C)c(O)c(C)c2)cc1	-2%	28µM*	-4%	.	11%
O=C1C2=C(C(=O)c3ccccc31)C1O[C@](c3ccsc3)(Cc3c1ccc1ccccc31)O2	-5%[11.5 µM]	?	.	.	.
COc1ccc(N=C/C=C2\C=C(c3ccccc3)OC(C)(C)O2)cc1	3%	40µM*	-10%	-3%	?
S=c1[nH]nc(-c2ccc(Br)cc2)n1-c1ccc(Br)cc1	?	16%	?	-4%	132%
COc1cc(CNc2ccc3[nH]c(=O)[nH]c3c2)cc(Br)c1OCC(=O)NC(C)(C)C	-1%	13µM*	-8%	13%	-25%
CC(C)C[C@H]1C(=O)N2CCCC2[C@]2(O)O[C@](NC(=O)[C@@H]3C=C4c5cccc6[nH]cc(c56)CC4N(C)C3)(C(C)C)C(=O)N12 (some centres undefined)	-1%	10µM*	-11%	-8%	1%
CCc1ccc(-c2cn3c(n2)sc2cc(C(=O)NCCc4ccc(OC)cc4OC)ccc23)cc1	.	0%	1%	.	.
Cc1oc(-c2ccccc2Cl)nc1CS(=O)(=O)CC(=O)NC1CCCC1	0%	45µM*	-5%	7%	0%
Cc1ccc2[nH]c(O)c(N=Nc3ccccc3C)c2c1	7%	22µM*	-18%	30%	-6%
CN1C(=O)CC(N2CCC(C(N)=O)CC2)C1=O (centres undefined)	1%	-16%	-2%	?	-14%
Cc1ccc2ccc(S(=O)(=O)NCc3ccco3)cc2c1	-1%	13µM*	-3%	-2%	-6%
Cc1ccc(C(=O)Nn2c(O)c(C=C3N=c4ccccc4=N3)sc2=S)cc1	-1%	1%	3%	-7%	23%
C/C(=N/NC(=O)CNC(=O)/C=C/c1ccco1)c1ccc(Cl)cc1	1%	8.9µM*	-1%	-2%	2%
Cc1ccc(Cl)cc1N(C)C(=O)c1cc2c(Cl)nc3ccccc3c2s1	.	19%	6%	.	.
O=c1ccc2ccc(Oc3ccc([N+](=O)[O-])cc3[N+](=O)[O-])cc2o1	-1%	40µM*	.	.	.
CC1CCN(S(=O)(=O)c2cc(C(=O)N3CCN(c4cccc(Cl)c4)CC3)n(C)c2)CC1	.	-4%	-1%	.	.
CCCOc1ccc(C(=O)CCN2CCCCC2)cc1	3%	0.32µM*	3%	18µM*	-4%
COc1nsnc1NS(=O)(=O)c1ccc(NC(=S)NC(=O)c2ccncc2)cc1	-5%	32µM*	-4%	-12%	8%
CCC1C(=O)NCCN1Cc1nc(-c2ccc(C)s2)oc1C (centres undefined)	2%	40µM*	0%	7%	16%
SMILES	LmPK inh	Sm TGR block	Tb PYK inh	RE007 growth inh	AMA1-RON2 inh
CCOC(=O)c1cccc(NC(=O)CCc2c(C)nc3c4cccnc4nn3c2C)c1	.	5%	-5%	.	.
CCC(=O)Nc1ccc(NCc2ccc(-c3ccccc3)cc2)cc1	-3%	-2%	0%	1%	-4%
Cc1ccc(-c2nc(CS(=O)CC(=O)NC3CCCC(C)C3C)c(C)o2)cc1 (centres undefined)	2%	45µM*	-2%	9%	-7%
CCCCN(CC)C(=O)CSc1nc2n[nH]c(C)c2c(=N)n1-c1cccc(Cl)c1	.	9%	0%	.	.
COc1nccnc1NS(=O)(=O)c1ccc(NC(=S)NC(=O)c2ccc(F)cc2)cc1	0%	45µM*	-8%	-4%	-10%
CCc1ccc(S(=O)(=O)c2c[nH]c3cc(OC)c(OC)cc3c2=O)cc1	.	4%	2%	.	.
O=C(CSc1nnc(NC(=O)C2CC(=O)N(c3ccc(F)cc3)C2)s1)NCc1ccco1 (centres undefined)	3%	?	-20%	1%	11%
COc1ccc(OC)c(CNS(=O)(=O)c2ccc3c(c2)CCCN3C(C)=O)c1	.	1%	0%	.	.
Cc1ccc(NC(=O)c2cnc(SCC(=O)N3CCOCC3)n(C)c2=O)cc1	.	1%	6%	.	.
COc1ccc(N2CCC(CNC(=S)Nc3cc(C)cc(C)c3)C2)cc1 (centres undefined)	5%	0%	-21%	8%	6.3µM*
Cc1ccc(N(CC(=O)NCc2ccco2)S(=O)(=O)c2ccccc2)cc1	0%	25µM*	-5%	17%	-15%
CC(C)(C)c1ccc(NNC(=O)C2CCC2)cc1	8%	45µM*	0%	3%	-2%
COc1cc2c(cc1OC)-c1n[nH]c(=S)n1C(C)(C)C2	18µM*	-3%	?	4%	50%
Cc1cc(/C=C2\C(=O)NC(=O)N(c3ccc(Br)cc3)C2=O)c(C)n1-c1cc(C(=O)O)cc(C(=O)O)c1	5%	8.9µM*	-10%	.	?
Cc1ccc(NC(=O)CN2C(=O)c3cccnc3Oc3ccc(Cl)cc32)cc1	.	-5%	5%[15.4 µM]	.	.
CSc1nnc(-c2ccco2)c(-c2ccco2)n1	-1%	1µM*	?	-24%	16%
Cc1cc(C(=O)N2CCN(c3cccc(C)c3C)CC2)c2c(C)nn(-c3ccccc3)c2n1	.	13%	-2%	.	.
Cc1nc(N2CCCC2)ncc1C(=O)N1CCN(c2ccc(Cl)cc2)CC1	.	2%	-1%	.	.
CC(Cl)C(=O)NNc1cccc(Cl)n1 (centres undefined)	-6%	13µM*	-12%	17%	12%
Cc1ccc(Cl)cc1NC(=O)Nc1nnc(N(C)Cc2ccccc2)s1	.	-7%	-1%	.	.
Cc1ccc(S(=O)(=O)N2CCCc3cc(NS(=O)(=O)c4cc(F)ccc4F)ccc32)cc1	.	6%	1%	.	.
CC(C)Cn1c(N)c(C(=O)COC(=O)c2cc(-c3ccccc3)nc3ccccc23)c(=O)n(C)c1=O	3%	0%	-10%	8%	5%
Cc1c(Cl)cc(-n2cnnn2)cc1[N+](=O)[O-]	-3%	-30%	-3%	7%	0%
Oc1ccc(C2CNCc3sccc32)cc1O (centres undefined)	.	35µM*	-16%	2%[18.4 µM]	-2%
CCCn1c(CCC(=O)O)ccc1-c1ccccc1	-9%	-30%	-15%	-6%	-9%
CN(C)[C@@H]1C(=O)C(C(N)=O)=C(O)[C@@]2(O)C(=O)C3=C(O)c4c(O)cccc4[C@@](C)(O)[C@H]3[C@H](O)[C@@H]12	-1%	8.9µM*	-15%	9%[18.4 µM]	1µM*
